Measurements: PubChem BioAssay
Activity calls are given as the source filed them.

Tests used:
[1] = small molecules captured by biotinylated probe aFSTL3 – biochemical, small-molecule microarray, fluorescence 635/667, stem cell growth factor project, primary screen (AID 1064); details: higher = more signal;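 further: measures binding of the biotinylated anti-FSTL3 antibody to printed compounds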
[2] = binders from COS7 lysate, DM2A8 probe, primary screen, torsin A project, cell lysate, small-molecule microarray, fluorescence 635/667 (AID 1065); details: higher = more signal, COS7 lysate expressing mutant human TOR1A
[3] = small molecules captured by biotinylated probe aFGF2 – biochemical, small-molecule microarray, fluorescence 635/667, stem cell growth factor project, primary screen (AID 1067); details: higher = more signal;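 further: measures binding of biotinylated aFGF2 protein to printed compounds on slides; z-score merges feature fluorescence and signal-to-noise across triplicate slides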
[4] = small molecules captured by biotinylated probe aFGF10 – biochemical, small-molecule microarray, fluorescence 635/667, stem cell growth factor project, primary screen (AID 1071); details: higher = more signal;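 further: score merges 667 nm spot intensity and signal to noise from triplicate slides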
[5] = target: Neurogenic locus notch homolog protein 2 (Homo sapiens) (UniProt Q04721); test: small molecules binding Notch2 protein – biochemical, small-molecule microarray, 635 nm fluorescence, stem cell growth factors, primary screen (AID 1073); details: higher = more signal
[6] = target: Pro-neuregulin-1, membrane-bound isoform (Homo sapiens) (UniProt Q02297); test: small molecules binding neuregulin-1 protein – biochemical, small-molecule microarray, fluorescence 635/667, psychiatric disease protein project, primary screen (AID 1075); details: NRG1 binding, 635 nm fluorescence, higher = more signal;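 further: score combines 667 nm spot fluorescence with signal to noise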
[7] = tested on: Neuregulin-1 EGF-like domain; test: small molecules binding NRG1 EGF domain – biochemical, small-molecule microarray, 635 nm fluorescence, primary screen (AID 1081); details: higher = more signal;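 further: binding of the protein to compounds printed on small-molecule microarray slides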
[8] = FRG1 expression reporter modulators in myotubes – cell-based, C2C12 myotubes, firefly/Renilla luciferase, luminescence, FRG1 inhibition for FSHD, primary screen (AID 1084); details: FRG1 promoter luciferase, higher = more signal, called active from +8 up or from −8 down
[9] = small molecules captured by biotinylated probe aFST – biochemical, small-molecule microarray, fluorescence 635/667, stem cell growth factor project, primary screen (AID 1086); details: higher = more signal;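 further: score merges 667 nm fluorescence with signal-to-noise of each printed compound spot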
[10] = binders of probe aHhip on microarray, primary screen, stem cell growth factor project, biochemical, small-molecule microarray, fluorescence 635/667 (AID 1087); details: higher = more signal;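 further: score merges spot fluorescence at 667nm with spot signal to noise ratio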

Chain of Pro-neuregulin-1, membrane-bound isoform (Homo sapiens) (Q02297 whole entry, looked up, the tested form may be a part, canonical isoform): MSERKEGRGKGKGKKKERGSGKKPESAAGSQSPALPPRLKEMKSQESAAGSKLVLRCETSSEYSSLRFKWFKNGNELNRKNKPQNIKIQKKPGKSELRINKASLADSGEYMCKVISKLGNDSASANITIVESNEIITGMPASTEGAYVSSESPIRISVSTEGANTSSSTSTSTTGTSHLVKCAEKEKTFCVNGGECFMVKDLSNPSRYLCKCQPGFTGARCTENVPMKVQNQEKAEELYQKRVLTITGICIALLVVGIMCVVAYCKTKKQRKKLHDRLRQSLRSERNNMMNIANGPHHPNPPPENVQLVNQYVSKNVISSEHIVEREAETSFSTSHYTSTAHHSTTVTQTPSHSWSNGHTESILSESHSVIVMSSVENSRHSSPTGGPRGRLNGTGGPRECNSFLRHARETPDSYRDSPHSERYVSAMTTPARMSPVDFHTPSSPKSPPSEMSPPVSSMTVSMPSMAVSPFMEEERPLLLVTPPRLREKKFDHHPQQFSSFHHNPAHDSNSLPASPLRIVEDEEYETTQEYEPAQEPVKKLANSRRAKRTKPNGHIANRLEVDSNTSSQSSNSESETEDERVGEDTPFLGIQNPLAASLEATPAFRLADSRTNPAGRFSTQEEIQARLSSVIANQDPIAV
Chain of Neurogenic locus notch homolog protein 2 (Homo sapiens) (Q04721 whole entry, looked up, canonical isoform): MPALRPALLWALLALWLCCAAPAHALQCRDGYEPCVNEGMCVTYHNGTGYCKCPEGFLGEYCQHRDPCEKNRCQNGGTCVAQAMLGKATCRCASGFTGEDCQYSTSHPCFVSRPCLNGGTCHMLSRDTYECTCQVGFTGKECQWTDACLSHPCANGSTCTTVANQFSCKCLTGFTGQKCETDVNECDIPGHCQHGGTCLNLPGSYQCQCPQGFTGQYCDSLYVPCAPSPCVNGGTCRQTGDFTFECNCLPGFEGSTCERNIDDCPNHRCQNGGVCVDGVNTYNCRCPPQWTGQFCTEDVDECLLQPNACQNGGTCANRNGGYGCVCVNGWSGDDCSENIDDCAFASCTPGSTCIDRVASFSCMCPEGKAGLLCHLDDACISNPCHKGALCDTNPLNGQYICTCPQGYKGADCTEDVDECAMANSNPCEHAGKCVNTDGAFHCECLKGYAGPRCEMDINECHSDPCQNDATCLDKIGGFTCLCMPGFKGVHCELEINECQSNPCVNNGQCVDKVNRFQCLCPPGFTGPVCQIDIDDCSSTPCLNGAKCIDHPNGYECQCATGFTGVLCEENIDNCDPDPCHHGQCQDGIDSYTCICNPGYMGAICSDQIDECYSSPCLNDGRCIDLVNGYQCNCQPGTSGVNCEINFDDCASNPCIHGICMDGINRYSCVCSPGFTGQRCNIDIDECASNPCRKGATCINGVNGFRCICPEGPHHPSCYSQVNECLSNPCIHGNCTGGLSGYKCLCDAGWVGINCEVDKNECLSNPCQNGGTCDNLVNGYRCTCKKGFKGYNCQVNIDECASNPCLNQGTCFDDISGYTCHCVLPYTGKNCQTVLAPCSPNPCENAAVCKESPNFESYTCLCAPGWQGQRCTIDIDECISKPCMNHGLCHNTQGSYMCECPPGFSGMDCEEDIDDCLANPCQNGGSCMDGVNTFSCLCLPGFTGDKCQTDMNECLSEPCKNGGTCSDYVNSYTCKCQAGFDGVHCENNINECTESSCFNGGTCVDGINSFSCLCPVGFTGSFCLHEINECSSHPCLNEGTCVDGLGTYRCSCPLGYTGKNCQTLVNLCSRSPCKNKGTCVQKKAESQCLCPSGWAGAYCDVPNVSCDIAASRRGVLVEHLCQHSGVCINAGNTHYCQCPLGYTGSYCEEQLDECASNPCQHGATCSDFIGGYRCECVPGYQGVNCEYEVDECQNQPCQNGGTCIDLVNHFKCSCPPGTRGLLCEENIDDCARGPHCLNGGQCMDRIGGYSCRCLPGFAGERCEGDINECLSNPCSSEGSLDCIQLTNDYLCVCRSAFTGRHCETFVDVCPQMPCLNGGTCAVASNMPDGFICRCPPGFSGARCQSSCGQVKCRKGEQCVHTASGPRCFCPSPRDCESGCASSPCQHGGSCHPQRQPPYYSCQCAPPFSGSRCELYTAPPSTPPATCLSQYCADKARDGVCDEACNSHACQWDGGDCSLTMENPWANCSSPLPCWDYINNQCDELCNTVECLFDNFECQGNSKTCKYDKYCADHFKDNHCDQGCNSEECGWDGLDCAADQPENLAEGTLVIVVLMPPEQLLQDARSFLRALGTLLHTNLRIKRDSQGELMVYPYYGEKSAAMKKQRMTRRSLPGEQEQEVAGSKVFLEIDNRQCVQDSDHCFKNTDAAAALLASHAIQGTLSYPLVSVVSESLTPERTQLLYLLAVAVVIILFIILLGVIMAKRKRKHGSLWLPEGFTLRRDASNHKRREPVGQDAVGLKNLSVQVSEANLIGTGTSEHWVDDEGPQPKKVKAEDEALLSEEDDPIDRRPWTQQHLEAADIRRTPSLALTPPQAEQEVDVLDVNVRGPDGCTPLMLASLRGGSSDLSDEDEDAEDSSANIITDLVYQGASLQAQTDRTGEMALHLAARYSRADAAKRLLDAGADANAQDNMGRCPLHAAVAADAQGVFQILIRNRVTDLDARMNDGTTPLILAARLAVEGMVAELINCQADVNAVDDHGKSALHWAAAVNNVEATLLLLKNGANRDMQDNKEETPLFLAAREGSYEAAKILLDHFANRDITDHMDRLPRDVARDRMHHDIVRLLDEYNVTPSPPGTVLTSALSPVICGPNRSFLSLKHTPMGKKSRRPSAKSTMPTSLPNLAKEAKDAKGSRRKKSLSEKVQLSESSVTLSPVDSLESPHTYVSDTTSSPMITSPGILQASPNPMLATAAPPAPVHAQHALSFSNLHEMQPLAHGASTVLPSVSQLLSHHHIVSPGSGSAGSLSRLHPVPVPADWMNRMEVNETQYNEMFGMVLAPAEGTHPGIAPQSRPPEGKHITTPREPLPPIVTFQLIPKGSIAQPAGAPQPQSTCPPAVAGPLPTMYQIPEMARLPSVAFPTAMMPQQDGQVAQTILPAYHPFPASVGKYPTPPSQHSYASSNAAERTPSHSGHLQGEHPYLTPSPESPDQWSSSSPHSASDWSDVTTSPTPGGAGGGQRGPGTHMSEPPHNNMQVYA

Compound	composite z-score [1]	composite z-score [2]	composite z-score [3]	composite z-score [4]	composite z-score [5]	composite z-score [6]	composite z-score [7]	z-score [8]	composite z-score [9]	composite z-score [10]
COCCCNC(=O)[C@@]1(C)c2ccccc2C(=O)N(Cc2ccccc2)[C@H]1c1ccc(CO)cc1	0.235	0.0748	-0.173	-0.979	-1.19	1.88	1.5	-1.24 (inactive)	-0.353	-0.147
C=C(CCCC)C(=O)CC[C@@H](OC(=O)c1ccccc1-c1ccccc1C(=O)O)c1ccc(CO)o1	-0.241	-0.141	-0.0291	0.45	0.629	0.504	0.989	-0.161 (inactive)	0.137	0.192
[N-]=[N+]=NCc1ccccc1C[C@]1(C(=O)NCc2ccccc2)COC(c2ccc(OCCCO)cc2)=N1	0.0555	0.808	0.0111	0.157	0.472	1.17	0.931	-3.06 (inactive)	0.534	-0.166
C=CCOC(=O)[C@@H]1[C@H]2C(=O)O[C@H](c3ccccc3)[C@H](c3ccccc3)N2[C@H](c2ccc(OCCOC(=O)[C@H]3C[C@H]4C(=O)N[C@@H](CC(C)C)C(=O)N4[C@H]3c3cccc(OCCO)c3)cc2)[C@@]12C(=O)Nc1ccc(I)cc12	-0.187	0.83	-0.0232	0.81	0.809	0.71	1.27	1.6 (inactive)	0.186	-0.0296
CC(c1ccccc1)C(O)C1C=CC2C(=O)N(c3ccccc3)C(=O)C2N1Nc1ccccc1F (stereo not given)	-0.0296	0.267	0.0786	0.26	0.917	1.28	0.679	0.985 (inactive)	1.34	-0.191
C=CC[C@]1(C(=O)NCCN2CCOCC2)N=C(c2ccc(OCCCO)cc2)O[C@H]1c1ccccc1N=[N+]=[N-]	1.13	0.562	0.178	0.32	0.832	1.56	1.14	1.98 (inactive)	1.08	0.176
O=C1OCC=C[C@H]2OC34C=CCN(Cc5ccccc5)C(=O)[C@H]3N(CCCO)C(=O)[C@@H]4[C@@H]12 (stereo not given in full)	0.646	-0.815	0.0661	-0.17	-0.286	2.42	1.42	0.0735 (inactive)	0.245	0.902
O=C1[C@H]2C=C(Br)[C@H](C[C@@H]2OCCOCCO)[C@@]12CO2	0.0321	-0.0798	-0.103	0.373	0.473	-0.151	0.437	-0.0763 (inactive)	0.0751	-0.0994
[N-]=[N+]=NCc1ccccc1[C@H]1OC(c2ccc(OCCCO)cc2)=N[C@@]1(Cc1ccccc1)C(=O)NCC(O)CO (stereo not given in full)	0.835	0.768	-0.127	0.407	0.641	1.65	0.565	-0.0633 (inactive)	0.1	-0.146
CCCC[C@H]1OB(O)C[C@H]2C1=C(C)Cn1c(=O)n(-c3ccccc3)c(=O)n12	-0.396	0.383	-0.116	0.365	0.585	-0.0946	0.129	-0.127 (inactive)	0.292	-0.0237
[N-]=[N+]=Nc1ccccc1[C@@H]1OC(c2ccc(OCCCO)cc2)=N[C@]1(CCS(=O)(=O)c1ccccc1)C(=O)N1CCCCC1	1.78	1.25	0.206	0.77	1.6	1.37	1.29	-1.72 (inactive)	1.18	-0.249
C=CCN1C(=O)[C@]2(Cc3ccccc31)N=C(c1ccc(OCCCO)cc1)O[C@@H]2c1ccccc1	0.5	0.152	-0.062	0.439	1.6	0.904	1.2	-2.5 (inactive)	0.961	0.0854
COC(=O)[C@@]1(Cc2ccccc2)[C@H]2c3cc(C(=O)N(C)C)n(Cc4cc(F)c(F)c(F)c4)c3C[C@H]2CN1C(=O)c1ccccc1	0.683	-0.166	0.117	1.23	1.68	2.02	1.16	1.47 (inactive)	0.437	0.776
